# Test results from the supplement of paper PMC8728848.
# Many of the other results were omitted from the sample, so the strongest signals are more common in it than they were.
# B1: Epa8 (Candida glabrata) (protein)
# chain: MGSSHHHHHHSSGLVPRGSHMASSRALSDYPLGCSPLLGTKLTPGLSMELYEYPLDNHGIGPHCWDPAYLNPEYPRTGFESHKLIGTAQNVMSLNFEHRTQDCHVEFSNLPASFNFPDQITLTNFTMLLYGYFKPKESGRYRFHMEADDLLLMNLGAGNAFDCCAHEATRNNLGDYIAYDIWAGTRKDVEVFLEKEVFYPLRLFFNNRDGRAALDFSYYLNGATEPGTDIPELLFSLPDGESCPAYI
# What was measured:
# Experiment in all cases: glycan array binding signal (z-score within array); higher = stronger binding
# Details in all cases: glycan notation: IUPAC condensed, linker removed
# [1] = target: Gal(b1-4)GlcNAc
# How it was run: (§1)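 Arrays were curated from the Consortium for Functional Glycomics database, 3228 in total, and kept only where the protein sequence was available. Binding is expressed as a within-array Z-score. This score was averaged across arrays of the same protein sequence at different concentrations or buffers and across linkers, and negative values can be read as non-binding.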
# [2] = target: Gal(b1-4)GlcNAc(b1-2)Man(a1-3)[GlcNAc(b1-4)][Gal(b1-4)GlcNAc(b1-2)Man(a1-6)]Man(b1-4)GlcNAc(b1-4)GlcNAc
# How it was run: as §1
# [3] = target: Gal(b1-4)GlcNAc(b1-3)Gal(b1-3)GalNAc
# How it was run: as §1
# [4] = target: Gal3S(b1-4)Glc6S
# How it was run: as §1
# [5] = target: Gal6S(b1-4)Glc
# How it was run: as §1
# [6] = target: GlcNAc(b1-3)Gal(b1-4)Glc
# How it was run: as §1
# [7] = target: GlcNAc(b1-3)Gal(b1-4)GlcNAc(b1-3)Gal(b1-4)GlcNAc(b1-2)[GlcNAc(b1-3)Gal(b1-4)GlcNAc(b1-3)Gal(b1-4)GlcNAc(b1-6)]Man(a1-6)[GlcNAc(b1-3)Gal(b1-4)GlcNAc(b1-3)Gal(b1-4)GlcNAc(b1-2)Man(a1-3)]Man(b1-4)GlcNAc(b1-4)[Fuc(a1-6)]GlcNAc
# How it was run: as §1
# [8] = target: GlcNAc(b1-3)Gal(b1-4)GlcNAc(b1-3)Gal(b1-4)GlcNAc(b1-3)Gal(b1-4)GlcNAc(b1-2)[GlcNAc(b1-3)Gal(b1-4)GlcNAc(b1-3)Gal(b1-4)GlcNAc(b1-3)Gal(b1-4)GlcNAc(b1-6)]Man(a1-6)[GlcNAc(b1-3)Gal(b1-4)GlcNAc(b1-3)Gal(b1-4)GlcNAc(b1-3)Gal(b1-4)GlcNAc(b1-2)Man(a1-3)]Man(b1-4)GlcNAc(b1-4)[Fuc(a1-6)]GlcNAc
# How it was run: as §1
# [9] = target: GlcNAc(b1-3)Gal(b1-4)GlcNAc(b1-3)Gal(b1-4)GlcNAc(b1-3)Gal(b1-4)GlcNAc(b1-3)Gal(b1-4)GlcNAc(b1-2)[GlcNAc(b1-3)Gal(b1-4)GlcNAc(b1-3)Gal(b1-4)GlcNAc(b1-3)Gal(b1-4)GlcNAc(b1-3)Gal(b1-4)GlcNAc(b1-6)]Man(a1-6)[GlcNAc(b1-3)Gal(b1-4)GlcNAc(b1-3)Gal(b1-4)GlcNAc(b1-3)Gal(b1-4)GlcNAc(b1-3)Gal(b1-4)GlcNAc(b1-2)Man(a1-3)]Man(b1-4)GlcNAc(b1-4)[Fuc(a1-6)]GlcNAc
# How it was run: as §1
# [10] = target: GlcNAc(b1-3)GalNAc
# How it was run: as §1
# [11] = target: GlcNAc(b1-3)[GlcNAc(b1-6)]Gal(b1-4)GlcNAc
# How it was run: as §1
# [12] = target: Man(a1-2)Man(a1-3)[Man(a1-2)Man(a1-6)]Man
# How it was run: as §1
# [13] = target: Man(a1-3)[Man(a1-6)]Man(b1-4)GlcNAc(b1-4)[Fuc(a1-6)]GlcNAc
# How it was run: as §1
# [14] = target: Neu5Ac(a2-3)Gal(b1-3)GlcNAc(b1-2)Man(a1-3)[GlcNAc(b1-4)][Neu5Ac(a2-3)Gal(b1-3)GlcNAc(b1-2)Man(a1-6)]Man(b1-4)GlcNAc(b1-4)GlcNAc
# How it was run: as §1
# [15] = target: Neu5Ac(a2-3)Gal(b1-4)GlcNAc
# How it was run: as §1
# [16] = target: Neu5Ac(a2-3)Gal(b1-4)GlcNAc(b1-2)Man(a1-3)[Neu5Ac(a2-6)Gal(b1-4)GlcNAc(b1-2)Man(a1-6)]Man(b1-4)GlcNAc(b1-4)GlcNAc
# How it was run: as §1
# [17] = target: Neu5Ac(a2-3)Gal(b1-4)GlcNAc(b1-2)[Neu5Ac(a2-3)Gal(b1-4)GlcNAc(b1-4)]Man(a1-3)[GlcNAc(b1-4)][Neu5Ac(a2-3)Gal(b1-4)GlcNAc(b1-2)[Neu5Ac(a2-3)Gal(b1-4)GlcNAc(b1-6)]Man(a1-6)]Man(b1-4)GlcNAc(b1-4)GlcNAc
# How it was run: as §1
# [18] = target: Neu5Ac(a2-3)[GalNAc(b1-4)]Gal(b1-4)GlcNAc(b1-3)GalNAc
# How it was run: as §1
# [19] = target: Neu5Ac(a2-6)Gal(b1-4)GlcNAc(b1-3)Gal(b1-4)GlcNAc(b1-2)Man(a1-3)[Neu5Ac(a2-6)Gal(b1-4)GlcNAc(b1-3)Gal(b1-4)GlcNAc(b1-2)Man(a1-6)]GalNAc
# How it was run: as §1
# [20] = target: Neu5Ac(a2-6)Gal(b1-4)GlcNAc(b1-3)Gal(b1-4)GlcNAc(b1-3)Gal(b1-4)GlcNAc
# How it was run: as §1
# [21] = target: Neu5Ac(a2-6)Gal(b1-4)GlcNAc(b1-3)Gal(b1-4)GlcNAc(b1-3)Gal(b1-4)GlcNAc(b1-2)Man(a1-3)[Neu5Ac(a2-6)Gal(b1-4)GlcNAc(b1-3)Gal(b1-4)GlcNAc(b1-3)Gal(b1-4)GlcNAc(b1-2)Man(a1-6)]GalNAc
# How it was run: as §1
# [22] = target: Neu5Ac(a2-6)Gal(b1-4)GlcNAc(b1-3)Gal(b1-4)[Fuc(a1-3)]GlcNAc(b1-3)Gal(b1-4)[Fuc(a1-3)]GlcNAc
# How it was run: as §1
# [23] = target: Neu5Ac(a2-6)Gal(b1-4)GlcNAc(b1-6)[Gal(b1-3)GlcNAc(b1-3)]Gal(b1-4)Glc
# How it was run: as §1
# [24] = target: Neu5Ac(a2-6)GlcNAc(b1-4)GlcNAc(b1-4)GlcNAc
# How it was run: as §1
# [25] = target: Neu5Ac(a2-8)Neu5Ac(a2-3)Gal(b1-3)GalNAc(b1-4)[Neu5Ac(a2-8)Neu5Ac(a2-3)]Gal(b1-4)Glc
# How it was run: as §1
# [26] = target: Neu5Ac9Ac(a2-6)Gal(b1-4)GlcNAc
# How it was run: as §1
binder,measurement,setting,value
B1,glycan array binding signal (z-score),[1],-0.292
same,glycan array binding signal (z-score),[2],-1.47
same,glycan array binding signal (z-score),[3],-1.06
same,glycan array binding signal (z-score),[4],0.684
same,glycan array binding signal (z-score),[5],0.199
same,glycan array binding signal (z-score),[6],-0.331
same,glycan array binding signal (z-score),[7],3.86
same,glycan array binding signal (z-score),[8],3
same,glycan array binding signal (z-score),[9],2.23
same,glycan array binding signal (z-score),[10],-0.661
same,glycan array binding signal (z-score),[11],0.492
same,glycan array binding signal (z-score),[12],-0.246
same,glycan array binding signal (z-score),[13],2.33
same,glycan array binding signal (z-score),[14],1.49
same,glycan array binding signal (z-score),[15],-0.315
same,glycan array binding signal (z-score),[16],0.195
same,glycan array binding signal (z-score),[17],-0.346
same,glycan array binding signal (z-score),[18],0.105
same,glycan array binding signal (z-score),[19],2.31
same,glycan array binding signal (z-score),[20],-0.084
same,glycan array binding signal (z-score),[21],3.31
same,glycan array binding signal (z-score),[22],-0.491
same,glycan array binding signal (z-score),[23],-0.638
same,glycan array binding signal (z-score),[24],-0.271
same,glycan array binding signal (z-score),[25],0.256
same,glycan array binding signal (z-score),[26],-0.4
